Rows were chosen to be rich in hits. Some 7.1% of all compounds tested hit in one or more screens of this group.
Marburg entry – qHTS for Inhibitors of binding or entry into cells for Marburg Virus; Potency, µM (doses to about 49.2 µM), for inactives: at the highest dose activity change, negative = inhibition, actives largely listed as inhibitors; actives 6.5% (n = 18,000); AID 720532, 2013; Marburg virus pseudotype entry/binding inhibition, cell-based
Lassa entry – qHTS for Inhibitors of binding or entry into cells for Lassa Virus | Lassa virus pseudotyped entry inhibition, cell-based qHTS | Potency, µM (highest dose often 49.2 µM), for the others: at the highest dose activity change, negative = inhibition, usual class: inhibitors | actives 4.1% (n = 18,000) | AID 720533, 2013
Numbers without * were called inactive; ? = inconclusive; · = no result shown; ! = not confirmed by another sample; [ ] = remark or other dose. Calls come from the whole dose curve; tested in HEK293 cells. % is set by controls: 0 for no effect and ±100 for the full control effect; potency is the fitted concentration of half-maximal effect.

SMILES	Marburg entry	Lassa entry
NC(=NC1C2CC3CC(C2)CC1C3)Nc1ccc(I)cc1 (configuration not stated)	11µM*	8.9µM*
CC(C)OC(=O)Nc1ccc2nc(-c3cscn3)[nH]c2c1	-1%	28µM*
c1ccc(C(O[C@H]2CCCN(CCc3ccc4c(c3)OCO4)C2)c2ccccc2)cc1	?	-4%
C=CC[C@@H]1C=C[C@@H](ON=C2[C@H]3CCn4c(=O)n(-c5ccccc5)c(=O)n4[C@@H]3[C@H](O)[C@@H]3O[C@H]23)[C@@H](CO)O1	-22%[8.59 µM]	-5%[8.59 µM]
CC(=O)OC[C@H]1O[C@H](CCON=C[C@@H](C)[C@H](OCc2ccccc2)C(C)C)C=C[C@@H]1OC(C)=O	-2%[8.59 µM]	-11%[8.59 µM]
C=C/C(=C/C(=O)C[C@H](C)C[C@@H](C)CC[C@H](O)[C@H](C)C(=O)C[C@@H](O)[C@H](C)[C@@H](C)OC(=O)C[C@@H](O)C1=C(C)C(=O)OC1=O)CC	2.5µM*	2µM*
C[C@@H]1N[S+](=O)([O-])c2ccc(F)cc2O[C@H]1c1ccccc1	?	9%
C[C@H]1C[C@@H](C)O[C@@]2(C1)C(=O)N(Cc1ccccc1C(F)(F)F)c1ccccc12	-15%[8.59 µM]	1%[8.59 µM]
C[C@H](N)[C@H](O)c1ccc(O)c(O)c1	5µM*	?
CN(C)[C@H](Cc1ccccc1)c1ccccc1	2%	-1%
O=S1(=O)c2cccc(Cl)c2OC[C@H](c2ccccc2)N1Cc1cccc(F)c1	-50%	·
COc1ccc2c(c1)CCc1cnc(-n3ncc(C(=O)NCCCN4CCOCC4)c3C)nc1-2	?	-7%
C=CCNC(=O)N1C2=NC(C(=O)OC)=C(C(=O)OC)[C@@H]3N(C)c4ccccc4[C@]23C[C@H]1CO	-31%[8.59 µM]	4%[8.59 µM]
O=C(Nc1ccc([N+](=O)[O-])cc1Cl)c1cc(Cl)ccc1O	5µM*!	1.1µM*
CN(C)C(=O)c1ccc(-c2nc(Nc3ccc(F)cc3)c3ccccc3n2)cc1	-26%	-23%
CN1CCCC(CC2c3ccccc3Sc3ccccc32)C1 (configuration not stated)	7.9µM*	?
COc1ccc(N2C[C@H](Cc3ccccc3)[C@@H](CC(=O)Nc3ccccc3)C2=O)cc1	-27%	·
CCCCCCCCC(=O)NCc1ccc(O)c(OC)c1	5%	0%
COC(=O)C1=C(C)N(Cc2ccccc2)C(=O)NC1c1ccco1 (configuration not stated)	13%[8.59 µM]	18%[8.59 µM]
COC(=O)C1=C(C)N(CCC(C)O[Si](C)(C)C(C)(C)C)C(=O)N(C(C)=O)C1c1ccccc1 (configuration not stated)	7%[8.59 µM]	3%[8.59 µM]
O=C(Nc1n[nH]c2nc(-c3ccco3)c(Br)cc12)C1CC1	?	66%
CCCCCCCCc1ccc(-c2ccc(C(=O)O)cc2)cc1	-1%	9%
CN1CCN(C(c2ccccc2)c2ccccc2)CC1	11µM*!	11µM*!
c1ccc(Nc2ncc(-c3ccccc3)o2)cc1	-41%	5µM*
CN1CCN(c2nc3cc(C(F)(F)F)ccc3n3cccc23)CC1	28µM*!	-22%
SMILES	Marburg entry	Lassa entry
CCCCCCCCCCCCCCCC[N+](C)(C)Cc1ccccc1	25µM*	?
COc1ccc(O[C@@H]2[C@H](O)CO[C@@H]2C=CC#Cc2ccccc2)cc1	8%[8.59 µM]	-28%[8.59 µM]
COC[C@@H](O)[C@H]1OCc2cccc(OC)c2[C@H]1C=Cc1ccccc1	8%[8.59 µM]	-19%[8.59 µM]
CCCCCCCCCCCCCCCCCCNC(=O)OC1CCN(C(=O)OC[C@H](COC(=O)N(Cc2cccc[n+]2CC)C(=O)c2ccccc2OC)OC)CC1	11µM*	13µM*
Cc1cc(-c2ccco2)cc(C)c1C=Cc1cncc(-c2nn[nH]n2)c1	?	-12%
CC1(C)CN(Cc2cccnc2)C(=O)[C@@H]1CC(=O)Nc1ccc(Br)cc1	?	10%
CC[C@@H](c1ccccc1)n1c(=O)n2n(c1=O)[C@H]1[C@H](O)[C@@H]3O[C@H]3C(=NOCc3ccccc3)[C@H]1CC2	?	6%[8.59 µM]
C[C@@H]1COc2cc(Br)ccc2S(=O)(=O)N1	-24%	23%
COC(=O)C1=C2C=CCCN2C(=O)NC1c1ccccc1 (configuration not stated)	-17%[8.59 µM]	-9%[8.59 µM]
O=c1cc(-c2ccc(O)cc2)oc2cc(O[C@H]3OC(CO)C(O)C(O)C3O)cc(O)c12 (some centres not stated)	66%	44%
COc1ccc(C(=O)OC2C[C@H]3CC[C@@H](C2)N3C)cc1OC (some centres not stated)	-20%[17.8 µM]	9%[17.8 µM]
COC(=O)CC=C[C@H](C)[C@H](Cc1ccccc1Br)OC	50%[8.59 µM]	-11%[8.59 µM]
O=C(c1ccc(N2CCC(NCCCn3ncc4ccccc43)CC2)cc1)N1CCOCC1	?	1%
CC/C(=C(/CC)c1ccc(O)cc1)c1ccc(O)cc1	?	3.5µM*
Oc1ccc(Nc2nc(-c3ccc(Cl)cc3)cs2)cc1	?	13µM*
CN(C)CCCc1cc(C(=O)Nc2ccc(-c3ccncc3)cc2)ccc1O	6.3µM*	35µM*!
CN1CCCCC1Cn1cc(C(=O)c2cc([N+](=O)[O-])ccc2I)c2ccccc21 (configuration not stated)	10µM*	?
CCC(C)C(=O)OC1C[C@@]2(C)C(c3ccoc3)OC(=O)CC23OC2(C)OC34C(OC(=O)C(C)C)[C@]3(O)C(OC(=O)C5(C)OC5C)[C@]5(C)CC3(O)[C@](C)(C5CC(=O)OC)C14O2 (some centres not stated)	14µM*	3%
C=CCCN1C=C(C(=O)OCC)C(c2ccccc2)NC1=O (configuration not stated)	?	34%[8.59 µM]
C[C@H]1COc2cc(F)ccc2S(=O)(=O)N1	?	-11%
CCCCCC(=O)N1C[C@H](n2cc(-c3ccc(F)cc3)nn2)[C@@H](O)C[C@H]1c1ccc(OC)cc1	?	-30%
CCOC(=O)[C@]12C[C@]3(OC)CCN(C(=O)N[C@@H]1c1ccccc1)[C@@H]32	10%[8.59 µM]	?
COc1ccc(/C=C/C(=O)c2ccc(O)cc2O)cc1	4%	11%
C[C@H]1[C@H]2CC[C@H]3C4CC=C5C[C@@H](N(C)C)CC[C@]5(C)C4CC[C@]23CN1C (some centres not stated)	11µM*	-26%
O=C1NC(=O)C(c2cccc(Cl)c2)=C1Nc1ccc(Cl)c(C(=O)O)c1	-38%	17%
SMILES	Marburg entry	Lassa entry
c1nc(NC2CCNCC2)c2cc(-c3ccc4c(c3)OCO4)ccc2n1	?	-5%
COc1cc2c3cc1Oc1cc(ccc1O)C[C@@H]1c4c(cc(OC)c(O)c4Oc4ccc(cc4)C[C@@H]3N(C)CC2)CC[N+]1(C)C	1%	-9%
CC(C)c1c(O)ccc2c1CCC1[C@@](C)(CO)CCC[C@@]21C (some centres not stated)	-8%	?
CCN(CC)CCOCCOC(=O)C(CC)(CC)c1ccccc1	22µM*	?
COC1=C(C(=O)c2ccccc2)C(=O)[C@@]2(CC=C(C)C)CC(C#N)C[C@@]1(CC=C(C)C)C2=O (some centres not stated)	-16%[8.59 µM]	?
CCN1C(=O)[C@H]2[C@H]3C(=CC[C@@H]2C1=O)C1(OCCCO1)[C@@H]1O[C@H]1[C@H]3O	68%[8.59 µM]	8%[8.59 µM]
